# Screening results (PubChem BioAssay)
# PI5P4Ka inh: inhibitors of human PI5P4K alpha. P48426. PI5P4Kalpha enzyme, ADP-Glo luminescence, 60 min; hits give low values. max response, %. 330,000 compounds, 1.2% hits; active = max response of -50% or lower; inconclusive = between -30% and -50%; inactive = -30% or higher; also: value at the top dose of about 77 µM; % is scaled to controls: 0 for no effect and ±100 for the full control effect
#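 Compounds were pin-transferred onto PI5P4Kalpha and substrate in HEPES pH 7.4 buffer with EGTA, CHAPS and 5% DMSO. ATP (5 microM final) started the reaction, which ran 60 minutes at room temperature before ADP-Glo detection.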
# GCN5L2 inh: blocks human GCN5L2 histone acetyltransferase | GCN5L2 HAT assay, ThioGlo1 CoA-SH fluorescence | Potency, µM (titrated, usually from 58.9 µM), inactives show top-dose activity change, negative = inhibition, hits mostly inhibitors | 390,000 compounds, 0.21% hits | AID 504327 | Q92830; also: potency is read from the fitted curve at half-maximal effect; % is scaled to controls: 0 for no effect and ±100 for the full control effect
#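 Compounds, pin-transferred from DMSO stocks, meet 20nM GCN5L2 for 15 min before the reaction begins with H3(1-25) peptide (75uM) and acetyl-CoA (70uM). Thiol-reactive ThioGlo1 reports CoA release over 20 min at room temperature.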
# VDR inhibitor: inhibitors of human vitamin D receptor; P11473; Potency, µM, for the others: max response, negative = inhibition, most hits filed as inhibitors; 400,000 compounds, 0.93% hits; VDR-SRC2-3 peptide fluorescence polarization, 2 h; AID 504847; also: potency is read from the fitted curve at half-maximal effect; % is scaled to controls: 0 for no effect and ±100 for the full control effect
# Target sequence (P11473 whole entry, looked up): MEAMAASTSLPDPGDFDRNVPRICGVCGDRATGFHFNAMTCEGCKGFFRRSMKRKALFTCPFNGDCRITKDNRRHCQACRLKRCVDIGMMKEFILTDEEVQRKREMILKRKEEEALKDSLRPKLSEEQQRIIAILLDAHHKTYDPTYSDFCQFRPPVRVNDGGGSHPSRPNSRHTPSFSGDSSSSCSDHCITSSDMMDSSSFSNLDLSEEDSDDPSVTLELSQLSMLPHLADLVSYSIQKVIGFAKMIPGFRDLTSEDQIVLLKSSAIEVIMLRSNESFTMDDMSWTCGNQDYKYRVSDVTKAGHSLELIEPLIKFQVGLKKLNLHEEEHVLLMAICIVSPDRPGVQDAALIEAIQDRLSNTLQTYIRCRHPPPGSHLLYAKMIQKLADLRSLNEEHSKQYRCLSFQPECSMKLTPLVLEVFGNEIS
#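 Compounds are added to VDR with labelled SRC2-3 coactivator peptide and held 2 h at room temperature. Inhibition of the VDR–peptide interaction is then read as a change in fluorescence polarization.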
# Rango-impB inh: prevents formation of the Rango-importin beta complex; 340,000 compounds, 0.031% hits; AID 540263; Rango CFP/YFP FRET sensor + importin beta, 45 min; Potency, µM (doses to about 92.2 µM), for the others: at the highest dose inhibition of complex formation; Q14974; calls by dose curve;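 also: potency is read from the fitted curve at half-maximal effect; 0% = DMSO wells and 100% = buffer wells lacking importin beta; nearly all actives have a fitted effect of over 15% in size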
#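 Inhibition scored from the CFP 486 nm/YFP 530 nm FRET ratio 45 min after adding 0.125 microM importin beta to 50 nM Rango biosensor preincubated 5 min with compound (room temperature, PBS with DTT, Tween-20, BSA). No-importin wells as positive control.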
# PLK1 PBD inh: blocks phosphopeptide binding to human PLK1 polo-box domain; Potency, µM, inactives show max response, negative = inhibition, most hits filed as inhibitors; Plk1 PBD binding of FITC phosphopeptide, fluorescence polarization; 360,000 compounds, 2.8% hits; AID 720504; also: potency is read from the fitted curve at half-maximal effect; series mostly up to about 57 µM; % is scaled to controls: 0 for no effect and ±100 for the full control effect; nearly all actives have a fitted effect of over 65% in size
# Rango dissoc inh: inhibition of RanGTP-driven Rango-importin beta dissociation | Biochemical FRET Rango-importin beta, RanGTP-induced dissociation | Potency, µM (highest dose often 46.1 µM), for inactives: at the highest dose activity change, negative = inhibition | 340,000 compounds, 0.071% hits | AID 540253; calls by dose curve; also: potency is read from the fitted curve at half-maximal effect; % of control where 0% means no effect; nearly all actives have a fitted effect of over 45% in size
#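 Two FRET readings bracket the reaction: one 5 min after compound meets Rango–importin beta, another 45 min after RanGTP-RCC1 (0.6 uM Ran, 0.2 uM RCC1, 2 mM GTP) is added. Only the second defines inhibition.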
# Active calls of the source: *; ? = inconclusive; . = no result given. Shown are actives, neighbours in structure and some others; about 3.6% of the full set was active somewhere. Unless noted, calls follow the shape of the dose curve; as a rule, active = well fitted curve in the direction sought with a large enough effect; inconclusive = small, poorly fitted or top-dose-only effect, or another doubt; inactive = no such curve, though single readings can be large; an effect the other way counts as inactive or inconclusive.
SMILES,PI5P4Ka inh,GCN5L2 inh,VDR inhibitor,Rango-impB inh,PLK1 PBD inh,Rango dissoc inh
CCc1ccc(-n2nc(CO)c(C(=O)NCCOC)n2)cc1,.,-1.3%,2.1%,.,.,.
CCOc1ccc(C(c2c(C)[nH]n(-c3ccccc3)c2=O)c2c(C)[nH]n(-c3ccccc3)c2=O)cc1OC,.,-8.2%,?,.,.,.
CCCOc1ccc(Br)cc1CSC(=N)N,1.4,5.6%,-6.7%,-0.5%,29.9µM*,-5.8%
Cc1ccc(Nc2nc(-c3ccccc3)c(CC(=O)O)s2)cc1,-5.9,0.7%,9.2%,0.4%,?,-11.9%
O=c1[nH]c(Cc2ccc(F)cc2)nc2scc(-c3ccc(F)cc3)c12,0.9,-8.5%,?,6.9%,5.97µM*,-19.4%
COc1ccc(/C=C/C(=O)Nc2nc(C)cc(C)n2)cc1OC,-14.4,-9.8%,-18.6%,?,29.9µM*,-9.9%
COc1ccc(Cl)cc1NC(=O)CSc1nnc2[nH]c(=O)cc(C)n12,.,2.7%,19.8%,.,.,.
COc1cccc(NC(=O)CNC(=O)Cn2c(C)cc3ccccc3c2=O)c1,.,-5.2%,-11.7%,.,.,.
O=[N+]([O-])c1cc2c(cc1CN1CCN(c3ccccc3F)CC1)OCO2,6.2,-26.0%,-10.8%,-3.5%,-2.8%,-3.1%
CC(C)n1c(SCC(=O)N2c3ccccc3Sc3ccccc32)nc2c1c(=O)n(C)c(=O)n2C,.,-1.6%,23.0%,2.7%,2.2%,-3.0%
CN1CCN(CC(=O)Nc2nnc(-c3cccs3)s2)CC1,1.6,1.9%,12.6%,0.7%,1.0%,1.4%
O=C(O)CCSc1ncnc2sc(-c3ccccc3)cc12,-23.2,-10.4%,-12.2%,?,16.8µM*,-8.9%
COc1ccc(C2CC(c3ccccc3)Oc3cc(C)c(Cl)c(C)c32)cc1 (stereo not drawn),.,.,-14.9%,.,.,.
O=C(N/N=C1/CC2C=CCC12)c1ccco1 (stereo not drawn),1.1,-0.5%,?,-1.5%,29.9µM*,22.1%
CCN(CC)S(=O)(=O)c1ccc(N2CCOCC2)c(NS(=O)(=O)c2ccc(C(C)C)cc2)c1,-21.6,-2.9%,35.5µM*,-1.8%,?,-7.0%
COc1ccc(CCNC(=O)C2CCCN(c3nc4c(C)cc(C)cc4s3)C2)cc1OC (stereo not drawn),.,-2.5%,-5.9%,.,.,.
N#C/C(=C/c1ccc([N+](=O)[O-])cc1)C(N)=O,1.7,-1.4%,79.4µM*,-2.1%,-20.6%,16.4%
COc1cc([N+](=O)[O-])cc(/C=C2/SC(=S)N(Cc3ccccc3)C2=O)c1O,-70.6*,?,?,14.1%,29.9µM*,-5.6%
COc1ccccc1NS(=O)(=O)c1cc(NC(=O)C2CCC2)ccc1N1CCCCC1,-18.4,-27.3%,?,-2.4%,5.97µM*,6.6%
O=[N+]([O-])c1cc([N+](=O)[O-])c2oc(-c3ccccc3)c(Br)c2c1O,-101.8*,?,-28.3%,-0.5%,8.44µM*,3.1%
COc1ccc2[nH]c(=O)c(CN(C3CCCCC3)C(c3nnnn3Cc3ccco3)C(C)C)cc2c1 (stereo not drawn),-67.5*,-23.9%,?,?,?,?
O=C(O)/C(CC(=O)c1ccc(Cl)cc1)=N/Nc1ccc([N+](=O)[O-])cc1[N+](=O)[O-],-53.4*,-22.4%,-27.4%,-3.9%,23.8µM*,21.9%
Cc1nn(C)c(C)c1/C=C1/SC(=S)NC1=O,-78.4*,-5.5%,-17.2%,0.2%,-7.1%,9.7%
Clc1cccc(Cl)c1C1Nc2cccc3cccc(c23)N1,-1.4,-9.6%,12.7%,-2.9%,-7.3%,-15.3%
CN(C)CCC(=O)N1c2ccccc2Sc2ccc(Cl)cc21,0.5,0.4%,12.3%,2.4%,-1.5%,-2.9%
SMILES,PI5P4Ka inh,GCN5L2 inh,VDR inhibitor,Rango-impB inh,PLK1 PBD inh,Rango dissoc inh
COc1cc(N)ccc1Nc1c2ccccc2nc2ccccc12,-54.9*,.,.,.,-8.1%,.
CSc1ncc(C(=O)Nc2ccc(C)c(Cl)c2)c(-c2ccccc2)n1,.,-16.9%,0.5%,.,.,.
Cc1ccc([C@@H]2CC=C(C(=O)O)[C@H](c3ccc(Br)cc3)N2S(=O)(=O)c2ccccc2C)cc1,1.8,?,?,2.9%,26.7µM*,6.1%
CCCC[C@@H]1C=C(C(=O)O)[C@H](c2ccc(Cl)c(Cl)c2)N1S(=O)(=O)c1ccc(C)cc1,7.6,?,?,-1.1%,29.9µM*,?
CCOC(=O)C1=C(C)N(CCCC(=O)O)C(=O)NC1c1ccccc1OS(=O)(=O)c1ccc(C)cc1 (stereo not drawn),-85.2*,-6.2%,-14.7%,-0.6%,-9.2%,-6.8%
COc1ccc(Cc2nnc(NC(=O)c3cccs3)s2)cc1OC,-3.5,-2.3%,-4.1%,2.0%,2.9%,0.1%
COCC(O)CNc1ccccc1 (stereo not drawn),-4.7,6.5%,?,-1.1%,23.8µM*,7.5%
O=C(Nc1ccccc1)Nc1cc(S(=O)(=O)N2CCOCC2)ccc1N1CCCC1,-16.7,-6.6%,-11.4%,-0.3%,21.2µM*,24.7%
C=CCn1c(SCn2nnc3ccccc3c2=O)nc2scc(-c3cccs3)c2c1=O,.,-6.2%,30.5%,-1.5%,1.1%,-4.4%
Cc1ccccc1C1=C/C(=C(\SS/C(C(=O)c2ccc(OCC(=O)O)c(Cl)c2Cl)=C2\C=C(c3ccccc3C)SS2)C(=O)c2ccc(OCC(=O)O)c(Cl)c2Cl)SS1,-98.1*,.,39.8µM*,6.3%,16.8µM*,1.4%
COC(=O)Cc1c(C)c2cc3c(c(C)c2oc1=O)OCN(CCc1ccccc1F)C3,.,?,9.1%,.,.,.
O=C(Nc1ccc(F)cc1)c1nc2c(nnn2Cc2cccc3ccccc23)c(=O)[nH]1,-3.7,-21.8%,26.1%,-1.9%,23.8µM*,14.9%
O=C1/C(=C/c2ccccn2)SC(=S)N1NS(=O)(=O)c1ccccc1,-20.0,-7.6%,-25.1%,6.9%,-16.1%,19.8%
Cc1ccc(NC(=S)NNC(=S)NCc2ccccc2)cc1,?,-7.7%,50.1µM*,-4.6%,29.9µM*,4.6%
Cc1cc(C(=O)OCC(=O)Nc2cccc(S(N)(=O)=O)c2)c(C)o1,1.0,1.7%,-2.6%,-0.2%,-8.3%,-10.3%
O=C(O)Cc1sc(-c2ccccc2)nc1-c1ccc(Cl)cc1,13.3,.,.,.,-5.1%,.
CCCn1nc([N+](=O)[O-])c(C(C#N)c2nc3ccccc3o2)c(Cl)c1=O (stereo not drawn),?,-15.0%,?,-0.2%,29.9µM*,19.1%
O=[N+]([O-])c1cc(C(F)(F)F)cc([N+](=O)[O-])c1Sc1n[nH]c(C(F)(F)F)n1,-16.4,-16.1%,28.2µM*,-0.4%,?,1.8%
O=C(/C=C/c1ccco1)c1cccc([N+](=O)[O-])c1,-72.9*,.,70.8µM*,0.0%,-20.2%,0.1%
COc1cc2c3nnc(-c4ccccc4)c-3cn(Cc3ccccc3F)c2cc1OC,-13.1,0.0%,10.9%,?,21.2µM*,?
CCOC(=O)c1c(/N=C/c2ccccc2O)sc2c1CCC2,-11.0,-17.4%,-7.3%,4.7%,?,-8.0%
